Structures are written as SMILES. ± gives the standard deviation.

The values below come from the supplement of paper PMC3484114.

For the test, the system named is OVCAR-3-derived ovarian cancer stem-like cells (spheroids). Briefly: cell growth relative to untreated control; higher = more growth (less inhibition). Particulars: 2.29 µM; 96 h. The method, boiled down:
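Percent growth was calculated against untreated wells once blanks were subtracted and Grubbs outliers removed. The cells were OVCAR-3 spheroid-derived stem-like cells, trypsinized and plated at 50,000 cells/mL in stem cell medium on ultra-low attachment 96-well plates for a 24 h preincubation. They were then exposed to compounds at 2.29 uM for 96 h at 37°C, 5% CO2, in 4 replicate wells, and viability was measured by TOX8 resazurin fluorescence (ex 560/em 590 nm) after 4 h.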
The compound `O=[N+]([O-])c1ccc(-c2cn(-c3ccc(Cl)cc3)cn2)cc1` had a cell growth of 106 ± 23%.
In the case of `O=C1c2ccccc2C(=O)c2sc(Nc3ccc(Cl)cc3)nc21` it was 14.5 ± 3.2%; in that of `N=C1C=C(N)C(=O)c2[nH]c(=O)ccc21`, 95.3 ± 55%.
`Cc1ccc2[nH]c(O)c(N=Nc3ccccc3[N+](=O)[O-])c2c1` yielded a cell growth of 108 ± 15%.
Turning to `Nc1ncnc2c1nnn2[C@@H]1O[C@H](CO)[C@@H](O)[C@H]1O`, the cell growth worked out at 23.1 ± 4.4%.
For the compound `CN(C)CCOC1(Cc2ccc(F)cc2)CCC(C(C)(C)C)CC1` (centres undefined), the cell growth came to 109 ± 34%.
Regarding `COc1cc(OC)c2c(C)cc(=O)oc2c1`, the cell growth amounted to 108 ± 32%.
In the case of `Oc1ccc(/C=N/NC(=S)Nc2cccnc2)nc1`, the cell growth turned out to be 145 ± 23%.
As to `COC(=O)C1(C)CCCC2(C)C3CCC4CC3(C=C4CO)CCC12` (centres undefined), the cell growth was 95.7 ± 14%.
Compound `CCOC(=O)Cc1c(C)c2cc(C(=O)c3ccccc3)c(O)cc2oc1=O` had a cell growth of 98 ± 18%.
In turn, `COc1ccc2nc3cc([N+](=O)[O-])ccc3c(NNc3ccccc3)c2c1` came in with a cell growth of 76.2 ± 22%.
In turn, `CCCCCC(/C=C/[C@@H]1CC(=O)C[C@H]1O[Si](C)(C)C(C)(C)C)OCOCCOC` (some centres undefined) registered a cell growth of 110 ± 24%.
Then `COc1cc2oc(=O)cc(C)c2cc1[N+](=O)[O-]`, with 137 ± 45%; and `COc1ccc2c(O)c3[n+](cc2c1OC)CCc1cc2c(cc1-3)OCO2`, with 103 ± 14%; and `C[C@H](CSC(=O)c1ccccc1)C(=O)N1c2ccccc2C[C@H]1C(=O)O`, with 90.9 ± 9.5%.
`O=S1(=O)CCN(c2ccccc2CC(c2c[nH]c3ccccc23)c2c[nH]c3ccccc23)CC1`: the cell growth is 104 ± 24%.
In the case of `COc1ccccc1[S+]([O-])Nc1ccccc1` (centres undefined) it was 117 ± 25%.
`Cc1cn(C2CC(O)C(CO)O2)c(=O)[nH]c1=O` (centres undefined) yielded a cell growth of 92.3 ± 10%.
As for `CCCCCCCCCCCCCCCC[N+](C)(C)Cc1ccc(F)cc1`, the cell growth turned out to be 54.1 ± 9.8%.
`CC/C(=C(\c1ccccc1)c1ccc(OCCN(C)C)cc1)c1ccccc1` yielded a cell growth of 115 ± 14%.
As for `CN=c1sc2c(n1C)C(=O)c1ccccc1C2=O`, the cell growth was found to be 83.2 ± 26%.
In the case of `N#CCCN(CCC#N)c1ccc(/C=C2/N=C(c3cc([N+](=O)[O-])ccc3Cl)OC2=O)cc1` it was 114 ± 40%; in that of `O=C1c2ccccc2C(=O)c2c(NCCNCCO)ccc(O)c21`, 67.2 ± 44%.
Regarding `O=C(NC(=O)c1c(Cl)nc2sccn12)Nc1ccc(Cl)cc1`, the cell growth amounted to 136 ± 25%.
`CNC(=S)N/N=C/c1ccc([N+](=O)[O-])s1` gave a cell growth of 87.9 ± 21%.
As to `COc1ccc(CCN(C)CCCC(C#N)(c2ccc(OC)c(OC)c2)C(C)C)cc1OC` (centres undefined), the cell growth came to 115 ± 16%.
`NC1(C(=O)O)CCCC1`: the cell growth is 84.9 ± 15%.
For `CC(C)C(C)C=CC(C)C1CCC2C3=CC=C4CC(O)CCC4(C)C3CCC21C` (centres undefined), the cell growth was 97.6 ± 23%.
For the compound `Cn1c(=O)c2nc3sc4c(n3c2n(C)c1=O)C(=O)c1ccccc1C4=O`, the cell growth was 115 ± 20%.
As for `CN1CCN(CN2C(=O)C3C4C=CC(C3C2=O)C2C3C(=O)N(CN5CCN(C)CC5)C(=O)C3C42)CC1` (centres undefined), the cell growth worked out at 91.4 ± 32%.
In the case of `Oc1ccc(-c2nc3ccccc3s2)cc1` it was 94.8 ± 14%; in that of `CCCCCCCCCCCCCCCC[N+](C)(C)CCl`, 104 ± 17%; in that of `CC(C)C1(Cl)CCC2C3(C)CCCC(C)(C(=O)O)C3CC(Cl)C2(Cl)C1Cl` (centres undefined), 94.6 ± 30%.
In the case of `NC1N=C(c2ccc(Cl)cc2)C2=C(N1)c1ccccc1CC2` (centres undefined) it was 85.7 ± 6.7%; in that of `C=C(C)[C@@H]1CC[C@]2(C(=O)O)CC[C@]3(C)[C@H](CC[C@@H]4[C@@]5(C)CC[C@H](O)C(C)(C)[C@@H]5CC[C@]43C)[C@@H]12`, 76 ± 22%; in that of `O=C(Nc1ccc(Sc2ccc(N=Nc3c(O)c(S(=O)(=O)O)cc4cc(S(=O)(=O)O)ccc34)cc2)cc1)c1ccc(N=Nc2c(O)ccc3c(S(=O)(=O)O)cc(S(=O)(=O)O)cc23)cc1`, 95.9 ± 9.6%.
The compound `Cc1nc(N)nc(N)c1-c1ccc(Cl)c(Cl)c1` came in with a cell growth of 102 ± 13%.
`CN1CCCC2C(c3ccccc3)C(C3=NCCCC3)C(c3ccccc3)CC21` (centres undefined) displayed a cell growth of 110 ± 27%.
For `c1ccc(-c2cccc(-c3ccccn3)n2)nc1`, the cell growth worked out at 79.9 ± 17%.
